This is one part of a sample in which hits are shown more often than they occur.
RMI FANCM FP: inhibitors of human RMI core complex binding to FANCM MM2. Fluorescence polarization, RMI core complex with F-MM2 peptide; active compounds read low. 70,000 compounds, 0.58% hits. FP signal (polarization) at 33 µM; in the data active means FP signal below about 40
* marks the source's active call; other numbers are inactive results; ! = not confirmed by another sample.

SMILES | RMI FANCM FP
CN(C)S(=O)(=O)c1ccc(C(=O)Nc2nnc(SCC(=O)Nc3ccccc3C(F)(F)F)s2)cc1 | 54
CCOC(=O)c1ccc(N2CCOCC2)c(N=Cc2cc(Cl)cc(Cl)c2O)c1 | 15*
COc1cccc2sc(Nc3nc4c(F)cc(F)cc4s3)nc12 | 28*
N#Cc1ccc(OCC(F)(F)F)c(C#N)c1OCC(F)(F)F | 57
Cc1ccccc1Cn1cnc2c(cnn2CCNC(=O)CSCc2ccccc2)c1=O | 64
Cc1ccc(N2C(=O)C=CC2=O)c([N+](=O)[O-])c1 | -7*
CCOC(=O)c1c(NC(=O)CSc2nnc(CSc3nc(N)c4c5c(sc4n3)CCC5)n2-c2ccccc2)sc(C)c1C | 61
CC(=O)N1CCc2c(sc(NC(=O)CCSc3ccc(C)cc3)c2C(N)=O)C1 | 56
N#Cc1ccc2nc(C(O)C(O)c3nc4ccc(C#N)cc4[nH]3)[nH]c2c1 (centres undefined) | 29*
CCc1ccc(N2C(=O)C3N=NN(Cc4nc(-c5ccccc5Cl)no4)C3C2=O)cc1 (centres undefined) | 62
CSc1ccccc1C(=O)Nc1sc2c(c1C(N)=O)CCN(C(C)C)C2 | 80
O=c1c(Cl)c2oc3ccccc3nc-2c2ccccc12 | 32*
O=C(c1ccccc1)c1ccc2c3c(cccc13)CC2 | 62
CSc1c2c(c(C#N)c3nc4ccccc4n13)CCCC2 | 73
Cc1ccc(NC(=S)N2CCn3cccc3C2c2ccncc2)cc1 (centres undefined) | 72
CCOc1ccc(N2C(=O)S/C(=C\C=C\c3ccco3)C2=O)cc1 | 54
O=C(CSc1nccc(-c2cccs2)n1)N1CCOCC1 | 60
COC(=O)c1sc(-c2ccccc2)cc1NC(=O)c1ccccc1Cl | 61
CCC(=O)NCCC1=CCCCC1 | 67
Cc1cc(NC(=O)c2ccc(S(=O)(=O)N(C)C3CCCCC3)cc2)n(C(C)C)n1 | 70
COCCNC(=O)NC1CC(=O)N(c2ccc3c(c2)OCCO3)C1 (centres undefined) | 70
O=C(CN1C(=O)c2ccccc2C1=O)N1CCN(c2ccc(F)cc2)CC1 | 57
CC1=C(C(=O)Nc2ccccc2)C(c2ccc([N+](=O)[O-])cc2)n2nc(-c3cccc(Cl)c3)nc2N1 (centres undefined) | 104
CCN(CC)CCN(C(=O)c1ccc(S(=O)(=O)N(CC)c2ccccc2)cc1)c1nc2ccc(C)cc2s1 | 101
COC(=O)c1c(NC(=O)CC2S/C(=N\N=C/c3ccc([N+](=O)[O-])cc3)NC2=O)sc2c1CCCC2 (centres undefined) | 14*
SMILES | RMI FANCM FP
Cc1ccc(C(C)C)cc2c(C)ccc1-2 | 52
CSc1sc(Br)c2c1/C(=N/O)CC(C)(C)C2 | 52
COC(=O)c1sccc1N/C=C(\C#N)C(=O)c1ccco1 | 59
Cc1cccc(S(=O)(=O)NCCc2csc3nc(-c4cccs4)nn23)c1 | 59
Cc1cc(NS(=O)(=O)c2ccc(NC(=O)c3oc4cc(C)c(C)cc4c3C)cc2)nc(C)n1 | 17*
Nc1ccc(C(=O)O)c2c(C(=O)O)cccc12 | 19*
COc1coc(C(=O)Nc2nnc(C)s2)cc1=O | 63
C=CCOC(=O)C1=C(C)Nc2[nH]c(=O)[nH]c(=O)c2C1c1ccc(N(C)C)cc1 (centres undefined) | 57
O=C(Nc1ccccc1)Nc1ccc(S(=O)(=O)Nc2nccs2)cc1 | 65
O=C(c1ccc(S(=O)(=O)N2CCOCC2)cc1)N1CCN(CCN2C(=O)c3cccc4cccc(c34)C2=O)CC1 | 55
Cc1nc2cc3ccccc3cc2c(=O)n1/N=C\N(C)C | 8*
CCOc1ccc(CC(=O)Nc2ccc3nc(C)n(-c4ccc(F)cc4)c(=O)c3c2)cc1 | 63
CC1(C)CC(=O)C2=C(C1)Nc1[nH]c(=S)[nH]c(=O)c1C2c1ccc2c(c1)OCO2 (centres undefined) | 52
O=C(Cc1csc(SCc2ccc(Cl)cc2)n1)NCc1ccccn1 | 54
COc1cccc(CSc2nc(CC(=O)NC3CC3)cc(=O)[nH]2)c1 | 54
Cc1cc(Sc2nnc(N=CN(C)C)s2)c2ccccc2n1 | 56
O=S(=O)(c1cccs1)N1CCN(Cc2nc(-c3ccco3)cs2)CC1 | 62
CCc1cc2c(=O)c(-c3ccc4c(c3)OCCCO4)coc2cc1OC(=O)c1ccco1 | 68
Cc1cc2cc(CNC(=O)/C=C\c3ccccc3)ccc2[nH]1 | 63
CC(=O)c1c(C)nn(CC(=O)Nc2ccc(Cl)c(Cl)c2)c1C | 62
O=C1NN=CC1CCCN=Cc1cc(Cl)cc(Cl)c1O (centres undefined) | 24*
CCOC(=O)c1cc(C#N)c2ccccn2c1=O | 33*
CCOc1ccc(-c2noc(CN3C(=O)COc4cc(C(C)(C)C)ccc43)n2)cc1 | 77
CCN1CCC[C@H]1CNC(=O)c1cc(S(N)(=O)=O)ccc1OC | 22*!
CC(C)c1cc(=O)[nH]c(-n2nc(-c3cccs3)cc2NC(=O)/C=C\c2ccc3c(c2)OCO3)n1 | 26*
SMILES | RMI FANCM FP
CC(=O)N1N=C(c2cccc([N+](=O)[O-])c2)OC1(C)C | 60
CSc1ncc(C#N)c2nc(-c3ccc(N(C)C)cc3)nn12 | -1*
CCN1CCCc2cc(CCNC(=O)c3ccc(OC(C)C)cc3)ccc21 | 20*
COc1ccc(OC)c(NC(=O)Cn2ncn3nc(-c4ccc(F)cc4)cc3c2=O)c1 | 140
O=C(CSc1nc(SCC(=O)c2ccccc2)c2c3c(sc2n1)CCC3)c1ccccc1 | 79
Cc1ccc(CNC(=O)Cn2cccc(-c3nc(-c4ccc(C)cc4)no3)c2=O)cc1 | 59
COc1ccc2nc(NC(=O)C3CCCCN3S(C)(=O)=O)sc2c1 (centres undefined) | 65
Cc1onc(-c2ccccc2Cl)c1C(=O)N1CCN=C1SCc1ccccc1F | 62
NNC(=O)c1cnn(-c2ccc([N+](=O)[O-])cc2)c1C(F)(F)F | 53
CC(C)(C)c1ccc(NC(=O)CSc2ncn[nH]2)cc1 | 75
Oc1c(Cl)cc(Cl)cc1C=Nc1nc2c(s1)CCCC2 | 33
NC(=O)/C(CCCCC(=O)O)=N/O | 52
COc1cc2cc3c4cc(OC)c(OC)cc4cc[n+]3c(C)c2cc1OC | 12*!
O=C(Nc1ccc2oc(=O)ccc2c1)c1ccc(F)cc1 | 63
Cc1cccc(S(=O)(=O)Nc2ccc3c(c2)C(=O)Nc2cc(C)ccc2O3)c1 | 67
O=C(CSC1CN(C(c2ccccc2)c2ccccc2)C1)N/N=C/c1ccc(Cl)cc1Cl | 59
CC(C)CCn1c(SCc2nc(-c3ccc(F)cc3)no2)nc2ccsc2c1=O | 73
COc1ccc(CC(=O)Nc2ccc3c(c2)CCCN3C(=O)C2CC2)cc1 | 55
O=C1NC(=Nc2ccccc2)S/C1=C/C=C/c1ccco1 | 27*
CCCN1CCCc2cc(CCNS(=O)(=O)c3ccc(Br)cc3)ccc21 | 139
CN1C(=O)/C(=C\c2ccc(C(=O)Nc3ccc(O)cc3C(=O)O)cc2)SC1=S | 51
CN(C)c1ccc(C(CNC(=O)c2c(F)cccc2F)N(C)C)cc1 (centres undefined) | 61
Nc1c(-c2ccccc2)sc2nc(-c3ccccc3)cc[n+]12 | 11*
C#CCn1c(=NC(=O)c2ccc(S(=O)(=O)N3CC(C)OC(C)C3)cc2)sc2c3ccccc3ccc21 (centres undefined) | 86
Cc1sc2sc(-c3ccccc3)c(N)[n+]2c1C | 72
Cc1ccc(C)c(NC(=O)Cn2nc(-c3ccco3)c3sc(N4CCCCC4)nc3c2=O)c1 | 80
Cc1ccc(S(=O)(=O)N2CCc3ccc(NC(=O)COc4ccc(F)cc4)cc3C2)cc1 | 82
COc1ccc(S(=O)(=O)NCCCn2ncccc2=O)cc1C | 62
Cc1ccc(NC(=O)CSc2nnc3ccc(-c4ccccn4)nn23)cc1F | 72
O=C(Nc1nc(-c2ccc(Br)cc2)cs1)c1ccc(Oc2ccc(C(=O)Nc3nc(-c4ccc(Br)cc4)cs3)cc2)cc1 | 58

Bioassay records deposited in PubChem by Small Molecule Screening Facility, UW Madison.
